The results in this text go back to PubChem BioAssay AID1851 (National Center for Advancing Translational Sciences (NCATS), 2009).

Out of some 16,000 compounds screened, about 5,100 (32%) were called active. About 25% were inconclusive and are not listed. The list shows a part of the results. Unmarked numbers belong to inactive results. Calls come from the whole dose curve; as a rule, active = well fitted curve in the direction sought with a large enough effect; inconclusive = small, poorly fitted or top-dose-only effect, or effect the other way; inactive = no such curve, though single readings can be large or run the other way.
% is set by controls: 0 for no effect and ±100 for the full control effect.

Chain of Cytochrome P450 3A4 (Homo sapiens) (P08684 whole entry, looked up): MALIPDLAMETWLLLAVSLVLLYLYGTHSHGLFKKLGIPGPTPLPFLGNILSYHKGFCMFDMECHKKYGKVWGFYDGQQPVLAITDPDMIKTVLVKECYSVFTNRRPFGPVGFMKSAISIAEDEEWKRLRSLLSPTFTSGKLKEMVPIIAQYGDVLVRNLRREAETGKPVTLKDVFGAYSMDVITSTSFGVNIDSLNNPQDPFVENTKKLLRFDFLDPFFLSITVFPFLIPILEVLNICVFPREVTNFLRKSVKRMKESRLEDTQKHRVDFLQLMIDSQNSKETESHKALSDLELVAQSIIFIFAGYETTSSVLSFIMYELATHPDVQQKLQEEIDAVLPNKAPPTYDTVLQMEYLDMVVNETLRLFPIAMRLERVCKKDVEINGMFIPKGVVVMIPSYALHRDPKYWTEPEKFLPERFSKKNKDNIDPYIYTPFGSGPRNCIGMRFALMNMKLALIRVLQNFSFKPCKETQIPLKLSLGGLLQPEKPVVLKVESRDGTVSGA

This assay has as its target Cytochrome P450 3A4 (Homo sapiens) (UniProt P08684). The experiment in a line: Cytochrome panel assay with activity outcomes. The conditions noted are these: recombinant CYP, pro-luciferin dealkylation, luminescence, p450-cyp3a4; series mostly up to 57.1 µM; activity, negative = inhibition: at the top concentration.
For the molecule `CC(=O)Nc1nonc1NC(=O)c1ccc(C(C)(C)C)cc1`, the activity, negative = inhibition is -6.73% [at 11.4 µM]. In the case of `O=C(c1ccco1)N1CCC2(CC1)CN(c1cccc(-c3ccccc3)c1)C2`, the “activity, negative = inhibition” value was -14.6%. Consider `N[C@@](CC(=O)O)(Cc1ccccc1)C(=O)O`, for which the activity, negative = inhibition was -4.69% [at 11.4 µM]. As for `CCCCNS(=O)(=O)c1ccc(OC)c(Cl)c1Cl`, the AC50 is 11.2 µM (active). Turning to `COc1cccc([C@@H]2Oc3ccc(OC)cc3/C(=N/O[C@@H](C)c3cc(-c4c(C)cc(C)cc4C)no3)[C@@H]2O)c1`, the half-maximal activity concentration (AC50) is 1.58 µM (active). Turning to `c1ccc(SCCc2ccncc2)cc1`, the AC50 is 2.51 µM (active). Consider `CCNc1ncc2nc(-c3cccs3)c(=O)n(CCC#N)c2n1`, for which the AC50 is 6.31 µM (active). `COc1cc(C)ccc1OCCCOc1ccccc1Br`: the activity, negative = inhibition is 3.33% [at 2.29 µM]. Turning to `O=c1cnc2cnc(Oc3cccc(Cl)c3)nc2n1C[C@H]1CCCO1`, the “activity, negative = inhibition” value is -20.3%.

As for `Cc1cc(C=C(C#N)C#N)c(C)n1-c1ccccc1`, the “activity, negative = inhibition” value is 5.65%.

Regarding `COc1cc(C2SCCCCCCCCCCSC(c3ccc(O)c(OC)c3)SCCCCCCCCCCS2)ccc1O` (stereo not drawn), the activity, negative = inhibition is 12.5% [at 11.4 µM].

Turning to `COCCn1c(=O)c(-c2ccccc2)nc2cnc(Oc3ccc(OC)cc3)nc21`, the AC50 was 1 µM (active). For the molecule `CC(=O)NS(=O)(=O)c1ccc(NC(=O)NC2CCCCC2)cc1`, the “activity, negative = inhibition” value is -6.87%.

Regarding `O=C(c1cnccn1)N1CCC2(CC1)CN(Cc1cc(C(F)(F)F)cc(C(F)(F)F)c1)C2`, the “activity, negative = inhibition” value was -23.4%. As for `COCCn1c(=O)c(-c2cn(C)c3ccccc23)nc2cnc(Oc3ccc(OC)cc3)nc21`, the AC50 was 3.98 µM (active). As to `O=C(Nc1ccc(Cl)cc1)N1CCc2[nH]c3ccccc3c2C1`, the AC50 is 14.1 µM (active).

As for `CC1=C(C(N)=O)C(c2cccs2)n2nc(-c3cccc(Cl)c3)nc2N1` (stereo not drawn), the AC50 was 12.6 µM (active). `FC(F)(F)c1ccccc1-c1ccc2ncnc(NCc3cccnc3)c2c1`: the AC50 is 1.58 µM (active). For the molecule `O=C(c1ccc2nc3ccc(Cl)cc3c(=O)n2c1)N1CCOCC1`, the “activity, negative = inhibition” value is 2.72%.

`NC(=O)C(=O)O`: the “activity, negative = inhibition” value is 6.86%. For the molecule `Cc1c(N(C)CS(=O)(=O)O)c(=O)n(-c2ccccc2)n1C`, the activity, negative = inhibition was -3.01% [at 25.6 µM]. Turning to `CCOC(=O)N/N=C/c1ccc(F)cc1`, the “activity, negative = inhibition” value was 2.36%. In the case of `CCCC1c2c(ccc3ccccc23)Oc2ccc3ccccc3c21`, the activity, negative = inhibition was -11.1% [at 11.4 µM].

With `COc1ccc(/C=C(\C#N)C(N)=O)c(OC)c1`, the concentration at half-maximal activity (AC50) is 2.51 µM (active). On to `CCOC(=O)CN1N=C(/C=C/c2ccc(C)cc2)CCC1=O`, for which the “activity, negative = inhibition” value was 19.5%. As to `Cc1ccc2c(c1)N(CC(=O)NCc1cccs1)C(=O)C(C)O2` (stereo not drawn), the activity, negative = inhibition was -21.8% [at 2.29 µM].

For the molecule `Cc1ccc(C(=O)Nc2cccc(-c3cnc4ccccc4n3)c2)cc1`, the AC50 was 2.24 µM (active). On to `O=c1c(-c2ccc(F)cc2)nc2cnc(N3CCNCC3)nc2n1C1CC1`, for which the AC50 was 15.8 µM (active). For the molecule `O=c1oc(-c2ccco2)nc2c1cnn2-c1ccccc1`, the “activity, negative = inhibition” value is -8.28%. Consider `Cc1cccc(NC(=S)N2CCC(N(C)CC3CCCO3)CC2)c1C` (stereo not drawn), for which the “activity, negative = inhibition” value was -16.8%. For `C=CCN=C(NC#N)SCc1ccccc1`, the activity, negative = inhibition is -3.62% [at 2.29 µM].

Take `FC(F)(F)c1ccccc1-c1cncnc1Nc1ccccc1`: the AC50 is 0.501 µM (active). As for `COc1ncc2ncc(=O)n(CCC#N)c2n1`, the “activity, negative = inhibition” value is -14.1%. With `NCCSCCC(=O)O`, the activity, negative = inhibition is -1.66% [at 11.4 µM].

Consider `N#C/C(=C/c1ccc(N2CCCC2)c([N+](=O)[O-])c1)c1nc2ccccc2[nH]1`, for which the AC50 is 2.82 µM (active). Same read-out and setting: with `O=C(C1CCN(S(=O)(=O)c2cccc3cccnc23)CC1)N1CCN(c2ccccn2)CC1` the figure was 3.55 µM (active); with `O=C1NCCN1Cc1ccccc1F`, 15.8 µM (active). Consider `C/C(CCN1CCc2nc(-c3ccccc3)c(-c3ccccc3)cc2C1)=N\O[C@@H](C)c1cn([C@@H]2COC[C@@H]2O)nn1`, for which the activity, negative = inhibition was -37.3% [at 11.4 µM]. `COc1cc(N=C(N)N=C(N)N)c2ncccc2c1`: the activity, negative = inhibition was -8.88% [at 11.4 µM]. In the case of `Cc1cc2c(=O)[nH]c(N)nc2nc1C`, the activity, negative = inhibition was -3.61% [at 11.4 µM]. As to `OC[C@@H]1O[C@@H](O)[C@H](N=Cc2ccc3c(c2)OCO3)[C@@H](O)[C@@H]1O`, the activity, negative = inhibition was -4.87% [at 11.4 µM]. With `O=C1c2c(O)cc(O)cc2O[C@@H](c2ccc(O)c(O)c2)[C@H]1O`, the AC50 was 10 µM (active). On the same count and under the same terms, with `Cc1cccc(NS(=O)(=O)c2c(C)n[nH]c2C)c1` the figure was 25.1 µM (active). Regarding `CC(C)CC1CC(=O)OC1(C)C(=O)CSc1nc2ccccc2s1` (stereo not drawn), the AC50 is 15.8 µM (active).

In the case of `CCOC(=O)CNc1c(-c2ccccc2)nc2ccc(Cl)cn12`, the “activity, negative = inhibition” value was 21.3%. With `CCOc1c2ccc(C(=O)NCc3ccc(OC(F)(F)F)cc3)cc2nn1CC`, the activity, negative = inhibition was -2.81% [at 2.29 µM]. The same measure, in the same setting: with `CCOC(=O)c1cc(C(=O)OCC)cc(-n2cc(O)c(C(=O)OCC)n2)c1` the figure was -9.96%. `Cc1cc2ccccc2n1CCNC(=O)C1CCCC1`: the AC50 was 4.47 µM (active).

With `COc1cc(NC(=O)c2ccccc2Cl)ccc1NC(=O)c1ccco1`, the AC50 was 14.1 µM (active). For `COc1ccc(COC(=O)N/N=C(\C)CC(=O)Nc2c(C)cc(C)cc2C)cc1`, the AC50 was 1.78 µM (active). `COC(=O)c1c(-c2cc(OC)c(OC)c(OC)c2)c2ccc(OCc3ccccn3)cc2c(=O)n1-c1ccc(N)cc1`: the AC50 is 0.398 µM (active). With `O=C(CSc1cccc2cccnc12)OCC(=O)c1ccccc1`, the activity, negative = inhibition was 10.1% [at 2.29 µM]. Regarding `CN1CCCN(C2C3CC4CC(C3)CC2C4)CC1` (stereo not drawn), the “activity, negative = inhibition” value was -0.38%. For the molecule `O=C1N=C(N2CCOCC2)S/C1=C/c1cccs1`, the activity, negative = inhibition is -4.33% [at 2.29 µM].

Consider `C/C(=N/O)c1ccc2cc(Br)c3ccccc3c2c1`, for which the activity, negative = inhibition was -23.8% [at 11.4 µM]. As for `C/C(=N/OC(=O)c1cccc(Cl)c1)c1nccs1`, the “activity, negative = inhibition” value was 5.02%.

With `CCC(=O)Nc1ccc(C(=O)NNC(=O)c2cccs2)cc1`, the “activity, negative = inhibition” value was -7.4%. Take `Cc1cc2ccccc2n1CCNC(=O)c1ccccc1`: the half-maximal activity concentration (AC50) is 3.98 µM (active). Consider `Cc1cc(NS(=O)(=O)c2ccc(NC(=O)CN3C(=O)c4ccccc4C3=O)cc2)nc(C)n1`, for which the “activity, negative = inhibition” value was -13.1%. On to `CN(N=O)C(=O)N[C@H]1C(O)OC(CO)[C@@H](O)[C@H]1O` (stereo partly drawn), for which the “activity, negative = inhibition” value was -11.7%. For the molecule `Cc1ccc(S(=O)(=O)N(C)c2cc(S(=O)(=O)N3CCC(C)CC3)c(C)cc2C)cc1`, the AC50 is 2.51 µM (active). Regarding `Cc1nc2sccc2c(=O)n1-c1cccc(Cl)c1`, the “activity, negative = inhibition” value is 17.4% [at 11.4 µM]. For `O=C(NCc1ccco1)c1ccc2c(=O)n(-c3ccccc3)c(=S)[nH]c2c1`, the “activity, negative = inhibition” value was -4.58%.

What is called AC50 is the concentration at which the activity in the assay is half-maximal.
